Assay results taken from PubChem BioAssay (NCATS).
Records with an inconclusive call do not appear. A call without a number means that no potency is given here. A number with no mark means an inactive call. Activity calls are given as the source filed them. Calls follow the shape of the dose curve; as a rule, active = well fitted inhibition curve with a large enough effect; inconclusive = small, poorly fitted or top-dose-only effect; inactive = no such curve, though single readings can be large or run the other way.

Target: Cytochrome P450 2C9 (Homo sapiens) (UniProt P11712)
Sequence (P11712 whole entry, looked up): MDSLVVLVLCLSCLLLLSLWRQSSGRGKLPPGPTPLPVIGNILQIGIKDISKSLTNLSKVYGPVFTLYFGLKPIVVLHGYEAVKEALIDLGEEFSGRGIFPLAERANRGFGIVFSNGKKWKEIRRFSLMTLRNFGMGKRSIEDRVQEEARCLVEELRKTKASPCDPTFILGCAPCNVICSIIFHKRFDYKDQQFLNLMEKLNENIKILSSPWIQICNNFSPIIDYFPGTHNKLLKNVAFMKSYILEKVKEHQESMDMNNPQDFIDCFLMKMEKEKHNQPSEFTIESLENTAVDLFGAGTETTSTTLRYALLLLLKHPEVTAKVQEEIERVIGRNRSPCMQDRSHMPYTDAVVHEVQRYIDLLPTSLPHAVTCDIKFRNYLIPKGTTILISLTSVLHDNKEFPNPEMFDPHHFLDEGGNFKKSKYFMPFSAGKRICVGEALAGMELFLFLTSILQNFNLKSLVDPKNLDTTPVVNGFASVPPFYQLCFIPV
Experiment: qHTS for inhibitors of CYP2C9 against the NCATS DSHEA and TCM libraries (AID 1919973);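 as to activity change, negative = inhibition: luminogenic pro-luciferin CYP2C9 substrate turned into luciferin with NADPH regeneration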
Settings: recombinant CYP2C9 enzyme activity, luminescence; series mostly up to 34.1 µM
Text: Assay Development and Screening Technology Laboratory (ADST)
National Center for Advancing Translational Sciences (NCATS), Rockville, MD
National Institute of Health (NIH), Bethesda, Maryland
Dietary Supplements and Natural Products have minor oversight of their safety and efficacy. We assembled a collection of Dietary Supplements and Natural Products (DSNP) as well as Traditional Chinese Medicinal (TCM) Plant extracts, which were screened against an in vitro panel of assays, including a liver cytochrome p450 enzyme panel, CAR/PXR signaling pathways, and P-gp transporter assays, to assess their activity. This pipeline facilitated the interrogation of Natural Product-Drug Interaction (NaPDI) through prominent metabolizing pathways. In addition, we compared the activity profiles of the DSNP/TCM substances with those of an approved drug collection. Many of the approved drugs have well-annotated mechanisms of action (MOA) while the MOAs for most of the DSNP and TCM samples remain unknown. Based on the premise that compounds with similar activity profiles tend to share similar targets or MOA, we clustered the library activity profiles to identify overlap with the NCATS Pharmaceutical Collection to predict the MOAs of the DSNP/TCM substances. Overall, we highlight four significant bioactivity profiles (measured by p-values) as examples of this prediction. To assess broad cytotoxicity, we employed screening against a HepG2 cell line. In addition, transporter-mediated drug interactions are utilized in the characterization of DDIs using a P-glycoprotein (P-gp) assays. To profile potential P-gp activity, a differential cell viability was measured against two cell lines: a parental KB-3-1 human cervical adenocarcinoma cell line and the drug-resistant subline KB-8-5-11 that overexpresses P-gp.
To this end, we profiled both collections for potential CAR and/or PXR activity, employing a previously published 1536-well qHTS assay.
[1] Lee TD, et al. A High-Throughput Screen of a Library of Therapeutics Identifies Cytotoxic Substrates of P-glycoprotein. Mol Pharmacol. Nov 2019;96(5):629-640. doi:10.1124/mol.119.115964
PROTOCOL TABLE (as described by Inglese J, Shamu CE and Guy RK. 2007)
SEQUENCE No. (e.g., 1, 2, 3, etc.); […] (e.g., Cells, Incubation, Reagent, etc.); VALUE; DESCRIPTION.
1; Reagent; 2 uL; cytochrome P450 enzyme and luciferin substrate or buffer only, white solid-bottom Greiner plate.
2; Compounds and control; 16 nL; Kalypsis pintool (Wako USA) equipped with a 1536-well pin head to transfer to the assay plates.
3; Incubation; 15 min; room temperature.
4; Reagent; 2 uL; nicotinamide adenine dinucleotide phosphate (NADPH).
5; Incubation; 30 - 45 min; room temperature in the dark.
6; Reagent; 4 uL; P450-Glo assay detection reagent.
7; Centrifuge; 1000 RPM; 15 seconds.
8; Incubation; 30 min; room temperature.
9; Read; Luminescence; ViewLux plate reader.
NOTES (numbers refer to Sequence numbers above)
1. A 2 uL mixture of corresponding enzymes and luciferin substrate (final concentrations CYP enzyme-specific and pro-luciferin substrate-specific) or minus-enzyme (assay buffer conditions supplied by the manufacturer for respective enzyme isoform; typically, 100 mM KPO4) and luciferin substrate were dispensed using a BioRAPTR FRD (Beckman Coulter, Brea, CA) into columns of a 1536-well white solid-bottom medium binding plate (Greiner Bio-One, Monroe, NC). Five isoforms of cytochrome P450 were used (CYP1A2, CYP2C9, CYP2C19, CYP2D6, and CYP3A4).
2. Substances (final concentrations of most substances ranged from 19.5 nM to 39.8 uM) and controls (CYP-specific) were transferred (16 nL) via pintool (Wako Automation, Richmond, VA). Intraplate controls furafylline (CYP1A2), sulfaphenazole (CYP2C9), ketoconazole (CYP2C19), quinidine (CYP2D6), and ketoconazole (CYP3A4) were used correspondingly.
3. Assay plates were incubated at room temperature for 15 min.
4-5. […]
Potency is read from the fitted curve at half-maximal effect.

Row | Compound | activity change, negative = inhibition | Potency
1 | CCCCCCCCCCCCCCCCCCCCCCCCCCCCCCO | 4.8% [at 4.27 µM] | 
2 | CCCCCCCC/C=C\CCCCCCCCCCCCCC(=O)O |  | inactive
3 | C=C1C[C@@]23CC[C@H]4[C@@](C)(CCC[C@@]4(C)C(=O)O[C@@H]4O[C@H](CO)[C@@H](O)[C@H](O)[C@H]4O)[C@@H]2CC[C@]1(O[C@@H]1O[C@H](CO)[C@@H](O)[C@H](O[C@@H]2O[C@H](CO)[C@@H](O)[C@H](O)[C@H]2O)[C@H]1O[C@@H]1O[C@@H](C)[C@H](O)[C@@H](O)[C@H]1O)C3 |  | inactive
4 | CCCCCC(=O)O |  | inactive
5 | CC(C)=CCCC(C)=CCCC(C)=CCCC=C(C)CCC=C(C)CCC=C(C)C |  | inactive
6 | C=CCc1ccc(OC)c(OC)c1 |  | inactive
7 | C=C(C)C(CC=C(C)C)CC12CC(CC=C(C)C)C(C)(C)C(CC=C(C)C)(C(=O)/C(=C(\O)c3ccc(O)c(O)c3)C1=O)C2=O (stereo not given) |  | 15.8 µM (active)
8 | C=C1C[C@@]23CC[C@H]4[C@](C)(CCC[C@]4(C)C(=O)O[C@@H]4O[C@H](CO)[C@@H](O)[C@H](O)[C@H]4O)[C@@H]2CC[C@]1(O[C@H]1O[C@@H](CO)[C@H](O)[C@@H](O)[C@@H]1O)C3 |  | inactive
9 | C=C1CC[C@H](O)C/C1=C\C=C1/CCC[C@]2(C)[C@@H]([C@H](C)CC[C@H](C)C(C)C)CC[C@@H]12 |  | 10 µM (active)
10 | O=Cc1ccccc1O |  | inactive
11 | CC1(C)CC[C@]2(C(=O)O)CC[C@]3(C)C(=CCC4[C@@]5(C)CC[C@@H](O)C(C)(C)C5CC[C@]43C)C2C1 (stereo not given in full) |  | inactive
12 | CC(C)c1ccc(C=O)cc1 |  | inactive
13 | O=C(OC[C@H]1O[C@@H](OC(=O)c2cc(O)c(O)c(O)c2)[C@H](OC(=O)c2cc(O)c(O)c(O)c2)[C@@H](OC(=O)c2cc(O)c(O)c(O)c2)[C@@H]1O)c1cc(O)c(O)c(O)c1 |  | 3.16 µM (active)
14 | COc1ccc(-c2coc3cc(O[C@@H]4O[C@H](CO)[C@@H](O)[C@H](O)[C@H]4O)ccc3c2=O)cc1 |  | inactive
15 | CCCCCCCCCCCCCCCCCCCCCC(=O)O |  | inactive
16 | CCCCC/C=C/C/C=C/CCCCCCCC(=O)O |  | 12.6 µM (active)
17 | Cc1ccc(O)c(O)c1 |  | inactive
18 | O=C(/C=C/c1ccc(O)c2c1[C@H](C(=O)O)[C@@H](c1ccc(O)c(O)c1)O2)O[C@H](Cc1ccc(O)c(O)c1)C(=O)O |  | 14.1 µM (active)
19 | COc1cc(/C=C/c2ccccc2)oc(=O)c1 |  | inactive
20 | CC12CC3(O)OC(O1)C1(COC(=O)c4ccc(O)cc4)C3CC21OC1OC(CO)C(O)C(O)C1O (stereo not given) |  | inactive

Row | Compound | activity change, negative = inhibition | Potency
21 | CC(C)=CCC[C@](C)(OC1OC(COC2OCC(O)C(O)C2O)C(O)C(O)C1O)[C@H]1CC[C@]2(C)[C@@H]1[C@H](O)C[C@@H]1[C@@]3(C)CC[C@H](OC4OC(CO)C(O)C(O)C4OC4OC(CO)C(O)C(O)C4O)C(C)(C)[C@@H]3CC[C@]12C (stereo not given in full) |  | inactive
22 | CC(=O)O[C@@H]1CC[C@@]2(C)[C@@H](CC[C@]3(C)[C@@H]2C(=O)C=C2[C@@H]4[C@@H](C)[C@H](C)CC[C@]4(C)CC[C@]23C)[C@@]1(C)C(=O)O |  | 14.1 µM (active)
23 | CC(C)=CCC[C@](C)(O[C@@H]1O[C@H](CO)[C@@H](O)[C@H](O)[C@H]1O)[C@H]1CC[C@]2(C)[C@@H]1[C@H](O)C[C@@H]1[C@@]3(C)CC[C@H](O)C(C)(C)[C@@H]3[C@@H](O[C@@H]3O[C@H](CO)[C@@H](O)[C@H](O)[C@H]3O[C@@H]3O[C@@H](C)[C@H](O)[C@@H](O)[C@H]3O)C[C@]12C |  | inactive
24 | C=CC(C)(CCC=C(C)C)OC(C)=O (stereo not given) |  | inactive
25 | CCCCCCCCCC=O |  | inactive
26 | CC(C)=CCC[C@](C)(O[C@@H]1O[C@H](CO)[C@@H](O)[C@H](O)[C@H]1O)[C@H]1CC[C@]2(C)[C@@H]1[C@H](O)C[C@@H]1[C@@]3(C)CC[C@H](O)C(C)(C)[C@@H]3[C@@H](O[C@@H]3O[C@H](CO)[C@@H](O)[C@H](O)[C@H]3O)C[C@]12C |  | inactive
27 | CC/C=C\C/C=C\C/C=C\C/C=C\CCCCC(=O)O | -16.1% [at 4.27 µM] | 
28 | CCCCCCC/C=C/C(=O)CCc1ccc(O)c(OC)c1 |  | 25.1 µM (active)
29 | CC(C)(O)[C@@H]1CC[C@](C)([C@H]2[C@@H](O)C[C@@]3(C)[C@@H]4C[C@H](O)[C@H]5C(C)(C)[C@@H](O[C@@H]6OC[C@@H](O)[C@H](O)[C@H]6O[C@@H]6O[C@H](CO)[C@@H](O)[C@H](O)[C@H]6O)CC[C@@]56C[C@@]46CC[C@]23C)O1 |  | inactive
30 | O=c1c(O[C@@H]2O[C@H](CO)[C@H](O)[C@H](O)[C@H]2O)c(-c2ccc(O)c(O)c2)oc2cc(O)cc(O)c12 |  | 7.94 µM (active)
31 | O[C@@H]1[C@@H](O)[C@H](OC/C=C/c2ccccc2)O[C@H](CO[C@@H]2OC[C@H](O)[C@H](O)[C@H]2O)[C@H]1O |  | inactive
32 | CC1(C)C2CCC1(C)C(O)C2 (stereo not given) |  | inactive
33 | CN(CC(=O)O)C(=N)N |  | inactive
34 | C[C@@H]1OC(O[C@H]2[C@H](O)[C@@H](O)[C@H](OC[C@H]3O[C@@H](OC(=O)[C@]45CCC(C)(C)C[C@@H]4C4=CCC6[C@@]7(C)CC[C@H](OC8OC[C@H](O)[C@H](O)[C@H]8OC8O[C@@H](C)[C@H](O)[C@@H](O)[C@H]8O)[C@@](C)(CO)C7CC[C@@]6(C)[C@]4(C)CC5)[C@H](O)[C@@H](O)[C@@H]3O)O[C@@H]2CO)[C@H](O)[C@H](O)[C@H]1O (stereo not given in full) |  | inactive
35 | COc1cc(-c2oc3cc(O)cc(O)c3c(=O)c2O)ccc1O |  | 4.47 µM (active)
36 | OCC1=C[C@@H](O)[C@@H]2C=CO[C@@H](OC3O[C@H](CO)[C@@H](O)[C@H](O)[C@H]3O)[C@H]12 (stereo not given in full) |  | inactive
37 | COc1ccc(C(=O)O)cc1 |  | inactive
38 | O=C(/C=C/c1ccc(O)c(O)c1)O[C@@H]1CC(C(=O)O)=C[C@@H](O)[C@H]1O |  | inactive
39 | O=C(/C=C/c1ccc(O)c(O)c1)OC1[C@H](O)CC(O)(C(=O)O)C[C@@H]1O (stereo not given in full) |  | inactive
40 | CC(C)=CCC[C@](C)(O[C@@H]1O[C@H](CO)[C@@H](O)[C@H](O)[C@H]1O)[C@H]1CC[C@]2(C)[C@@H]1[C@H](O)C[C@@H]1[C@@]3(C)CC[C@H](O[C@@H]4O[C@H](CO)[C@@H](O)[C@H](O)[C@H]4O[C@@H]4O[C@H](CO)[C@@H](O)[C@H](O)[C@H]4O)C(C)(C)[C@@H]3CC[C@]12C |  | inactive
